According to PubChem BioAssay (Tox21):
Inconclusive results are not listed. Active and inactive are the calls of the source. Unless noted, calls come from the whole dose curve; as a rule, active = well fitted curve in the direction sought with a large enough effect in the repeat runs; inconclusive = weak or mixed curves; inactive = no such curve, though single readings can be large; an effect the other way counts as inactive or inconclusive.

Legend:
[1] = qHTS assay for small molecules that induce genotoxicity in human embryonic kidney cells expressing luciferase-tagged ATAD5 (AID 651632); note: nearly all actives have a fitted effect of over 15% in size
In short: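 ATAD5-luc HEK293T, 2,000 cells/well; cpd or DMSO pin-transferred; 16 hr, 37C/5% CO2; Amplite 30 min RT; luminescence.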

[2] = qHTS assay for small molecule agonists of the p53 signaling pathway - cell viability (AID 651633; calls by dose curve; note: series mostly up to about 83 µM; nearly all actives have a fitted effect of over 30% in size)
In short: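 Viability counter-read: CellTiter-Glo luminescence (30 min, room temperature) in the same p53RE-bla plates. These plates had been exposed to compounds for 16 h at 37 C.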

[3] = qHTS assay for small molecules that induce genotoxicity in human embryonic kidney cells expressing luciferase-tagged ATAD5 - cell viability (AID 651634; calls by dose curve; note: nearly all actives have a fitted effect of over 25% in size)
In short: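 Fluorescence from CellTiter-Fluor, reporting protease activity within live cells, served as the viability read-out. HEK293T cells carrying luciferase-tagged ATAD5 had been treated with compound for 15.5 hr at 37C.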

[4] = qHTS assay for small molecule disruptors of the mitochondrial membrane potential - cell viability (AID 720634; calls by dose curve;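 note: human HepG2 liver cancer cells; series mostly up to about 83 µM; nearly all actives have a fitted effect of over 20% in size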)
In short: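 Cells: HepG2, 2,000/well, attached overnight. Compound 1 hr, 37 C/5% CO2. +m-MPI dye, +CellTiter-Glo 30 min RT. Readout: luminescence (ATP).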

[5] = qHTS assay for small molecule disruptors of the mitochondrial membrane potential (AID 720635)
In short: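 Mitochondrial membrane potential tracked with Mito-MPS dye, red aggregates (ex 540/em 590 nm) against green monomers (ex 490/em 535 nm). Compound treatment 1 hr at 37C, dye 30 min in HepG2.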

[6] = qHTS assay to test for compound auto fluorescence at 590 nm (red) in HepG2 cells (AID 720674)
In short: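 1 hr compound incubation on HepG2 cells, 37 C, 5% CO2; plate read ex 540 nm / em 590 nm; intensities reported as Rose Bengal sodium equivalents.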

[7] = qHTS assay to test for compound auto fluorescence at 535 nm (green) in HepG2 cells (AID 720675)
[8] = qHTS assay to test for compound auto fluorescence at 460 nm (blue) in HEK293 cells (AID 720678)
In short: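 HEK293 cells (2,000 per well, medium with 10% dialyzed FBS) attached for 4-5 hr at 37C, then received compound and stood overnight at 37C, 5% CO2. Blue fluorescence was read at Ex/Em 405/460 nm and expressed relative to triamterene.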

[9] = qHTS assay to test for compound auto fluorescence at 590 nm (red) in HEK293 cells (AID 720679)
In short: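 HEK293 cells (2,000/well, medium with 10% dialyzed FBS) attached for 4-5 hr at 37C, received 23 nL compound and were incubated overnight at 37C, 5% CO2. Red fluorescence was then read at 540/590nm Ex/Em, referenced to Rose Bengal sodium.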

[10] = qHTS assay for small molecule agonists of the p53 signaling pathway (AID 651631; calls by dose curve; note: nearly all actives have a fitted effect of over 15% in size)
In short: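 Testing took place in human colorectal HCT-116 cells with stable p53RE-driven beta-lactamase. After 16 h of compound exposure at 37 °C, a FRET substrate was added and fluorescence recorded 2 h later.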
% is set by controls: 0 for no effect and ±100 for the full control effect.

Cc1ccsc1/C=C/C1=NCCCN1C
inactive: Potency [1] | outcome [2] | Potency [3] | outcome [4] | Potency [5] | fluorescence, relative to Rose Bengal [6] 0.162% [at 18.6 µM] | fluorescence, % of fluorescein control [7] 0.0988% [at 18.6 µM] | fluorescence, % of triamterene [8] -0.421% [at 18.6 µM] | fluorescence, % of fluorescent control [9] -1.08% [at 18.6 µM]

CCCCCCCCSCC
inactive: Potency [1] | outcome [2] | Potency [3] | outcome [4] | outcome [6] | outcome [7] | outcome [8] | outcome [9]

CC(C)C[C@H](NC(=O)CNC(=O)[C@H](Cc1ccc(O)cc1)NC(=O)[C@H](CO)NC(=O)[C@H](Cc1c[nH]c2ccccc12)NC(=O)[C@H](Cc1cnc[nH]1)NC(=O)[C@@H]1CCC(=O)N1)C(=O)N[C@@H](CCCN=C(N)N)C(=O)N1CCC[C@H]1C(=O)NCC(N)=O (stereo in doubt)
inactive: Potency [1] | outcome [2] | Potency [3] | outcome [4] | Potency [5] | outcome [6] | outcome [7] | outcome [8] | outcome [9]

CC(=O)N[C@@H](CCC(=O)O)C(=O)O
inactive: Potency [1] | outcome [2] | Potency [3] | outcome [4] | Potency [5] | outcome [6] | outcome [7] | outcome [8] | outcome [9]

Nc1ncnc(Nc2ccccc2)n1
inactive: Potency [1] | outcome [2] | Potency [3] | outcome [4] | Potency [5] | outcome [6] | outcome [7] | outcome [8] | outcome [9]

COc1cc(C(=S)N2CCOCC2)cc(OC)c1OC
inactive: Potency [1] | outcome [2] | Potency [3] | outcome [4] | outcome [6] | outcome [7] | outcome [8] | outcome [9]

COC(=O)CCCCCCCC(=O)OC
inactive: Potency [1] | outcome [2] | Potency [3] | outcome [4] | outcome [6] | outcome [7] | outcome [8] | outcome [9]

COC(=O)CCc1ccc(OCC(O)CNC(C)C)cc1 (stereo not drawn)
inactive: Potency [1] | outcome [2] | Potency [3] | outcome [4] | outcome [6] | outcome [7] | outcome [8] | outcome [9]

CCCCCCOC(=O)CC
inactive: Potency [1] | outcome [2] | Potency [3] | outcome [4] | outcome [6] | outcome [7] | outcome [8] | outcome [9]

CC(CN)CC(C)(C)CCN (stereo not drawn)
inactive: Potency [1] | outcome [2] | Potency [3] | outcome [4] | Potency [5] | outcome [6] | outcome [7] | outcome [8] | outcome [9]

O=C(O)CCSSCCC(=O)O
inactive: Potency [1] | outcome [2] | Potency [3] | outcome [4] | outcome [6] | outcome [7] | outcome [8] | outcome [9]

CC(C)OC(=O)CCCCC(=O)OC(C)C
inactive: Potency [1] | outcome [2] | Potency [3] | outcome [4] | outcome [6] | outcome [7] | outcome [8] | outcome [9]

CCCCCCOc1ccccc1C(N)=O
inactive: Potency [1] | outcome [2] | Potency [3] | outcome [4] | outcome [6] | outcome [7] | outcome [8] | outcome [9]

CC/C=C\CC1=C(C)CCC1=O
inactive: Potency [1] | outcome [2] | Potency [3] | outcome [4] | outcome [6] | outcome [7] | outcome [8] | outcome [9]

CN(C)c1ccc(C=O)cc1
inactive: Potency [1] | outcome [2] | Potency [3] | outcome [4] | outcome [6] | outcome [7] | outcome [8] | outcome [9]

CCC(CC)CO
inactive: Potency [1] | outcome [2] | Potency [3] | outcome [4] | Potency [5] | outcome [7] | outcome [9]

CCO[Si](CCCS)(OCC)OCC
inactive: outcome [10] | Potency [3] | outcome [4] | outcome [6] | outcome [7] | outcome [8] | outcome [9]

CC(=O)c1sc(C)nc1C
inactive: Potency [1] | outcome [2] | Potency [3] | outcome [4] | Potency [5] | outcome [7] | outcome [8] | outcome [9]

CC(=O)Nc1cccc(C)c1
inactive: Potency [1] | outcome [2] | Potency [3] | outcome [4] | Potency [5] | outcome [6] | outcome [7] | outcome [8] | outcome [9]

Cc1cccc(C)c1OCC(C)N (stereo not drawn)
inactive: Potency [1] | outcome [2] | Potency [3] | outcome [7] | outcome [8] | outcome [9]

COc1nccnc1NS(=O)(=O)c1ccc(N)cc1
inactive: Potency [1] | outcome [2] | Potency [3] | outcome [4] | outcome [6] | outcome [7] | outcome [9]

CCCCCOC(=O)CCC
inactive: Potency [1] | outcome [2] | Potency [3] | outcome [4] | outcome [6] | outcome [7] | outcome [9]

O=C1c2ccccc2C(=O)c2cc(S(=O)(=O)O)ccc21
inactive: Potency [1] | Potency [3] | outcome [4] | outcome [6] | outcome [7] | outcome [8] | outcome [9]

COP(=O)(OC)OC(c1ccc(Cl)cc1)P(=O)(OC)OC (stereo not drawn)
inactive: Potency [1] | Potency [3] | outcome [4] | Potency [5] | outcome [6] | outcome [7] | outcome [8] | outcome [9]

C=CCCCCCCCCCCCC
inactive: Potency [1] | outcome [2] | Potency [3] | outcome [4] | outcome [6] | outcome [7] | outcome [8] | outcome [9]

C=C(C)C(=O)OCc1ccccc1
inactive: Potency [1] | outcome [2] | Potency [3] | outcome [4] | outcome [6] | outcome [7] | outcome [8] | outcome [9]

COc1ccc(OC)c(Cl)c1
inactive: Potency [1] | outcome [2] | Potency [3] | outcome [4] | outcome [6] | outcome [7] | outcome [9]

O=C(O)c1cc(Cl)cc([N+](=O)[O-])c1Cl
inactive: Potency [1] | Potency [3] | outcome [4] | outcome [6] | outcome [7] | outcome [8] | outcome [9]

COc1cc2c(cc1OC)[C@@H]1CC(=O)[C@@H](CC(C)C)CN1CC2
inactive: Potency [1] | Potency [3] | outcome [4] | outcome [6] | outcome [7] | outcome [8] | outcome [9]

Nc1cccc(O)c1
inactive: Potency [1] | outcome [2] | outcome [6] | outcome [7] | outcome [8] | outcome [9]

CCOC(=O)CC(=O)c1ccccc1
inactive: Potency [1] | Potency [3] | outcome [4] | outcome [6] | outcome [7] | outcome [8] | outcome [9]

O=C1c2cccc3c2[C@H](CCC3)CN1[C@@H]1CN2CCC1CC2
inactive: Potency [1] | outcome [2] | outcome [4] | outcome [7] | outcome [8] | outcome [9]

COc1cc(N)ccc1C
inactive: Potency [1] | outcome [2] | outcome [4] | Potency [5] | outcome [7] | outcome [8] | outcome [9]

BrCc1cccc(Oc2ccccc2)c1
inactive: Potency [1] | outcome [2] | Potency [3] | outcome [4] | outcome [6] | outcome [7] | outcome [9]

CCCCC(CC)COCCO (stereo not drawn)
inactive: Potency [1] | outcome [2] | Potency [3] | outcome [4] | outcome [6] | outcome [7] | outcome [9]

O=C(CCN1CCN(CCO)CC1)N1c2ccccc2Sc2ccc(C(F)(F)F)cc21
inactive: Potency [1] | outcome [2] | Potency [3] | outcome [4] | outcome [6] | outcome [7] | outcome [8] | outcome [9]

CC(CO)c1ccccc1 (stereo not drawn)
inactive: Potency [1] | outcome [2] | Potency [3] | outcome [4] | outcome [6] | outcome [7] | outcome [8] | outcome [9]

COc1ccc2c(c1)C(=O)N(CCc1ccc(S(=O)(=O)NC(=O)NC3CCCCC3)cc1)C(=O)C2(C)C
inactive: Potency [1] | outcome [2] | Potency [3] | outcome [4] | fluorescence, % of fluorescein control [7] -0.152% [at 18.6 µM] | fluorescence, % of fluorescent control [9] -0.014% [at 18.6 µM]

CCCOC(=O)C(C)O (stereo not drawn)
inactive: Potency [1] | outcome [2] | Potency [3] | outcome [4] | outcome [6] | outcome [7] | outcome [8] | outcome [9]

CCN(C)C(=O)Oc1cccc([C@H](C)N(C)C)c1
inactive: Potency [1] | outcome [2] | Potency [3] | outcome [4] | outcome [6] | outcome [7] | outcome [8] | outcome [9]

OCCC(F)(F)C(F)(F)C(F)(F)C(F)(F)C(F)(F)C(F)(F)C(F)(F)C(F)(F)F
inactive: Potency [1] | Potency [3] | outcome [4] | outcome [6] | outcome [7] | outcome [8] | outcome [9]

CC(=O)Nc1ccc(S(=O)(=O)Nc2ccc([N+](=O)[O-])cc2)cc1
inactive: Potency [1] | outcome [2] | outcome [4] | outcome [7] | outcome [9]
